Where “and” joins values, the source holds several entries; their conditions need not be identical. Equal values may be shown once. Some compounds were tested as several samples or in several runs, with calls that do not always agree. Calls of active or inactive are those of the source. The calls were made as follows: active = hit-call score of the fitted dose curve at least 0.9, where 1 is the maximum; inactive = score below 0.9.
Columns and labels:
[1] = read-out: Urokinase-type plasminogen activator receptor (uPAR), PLAUR (gene 5329); test: BSK_4H_uPAR: BioMAP Diversity Plus: 4H Assay for Urokinase-type plasminogen activator receptor (uPAR) Biomarker Activity (AID 2283030); settings: primary human endothelial cells (HUVEC); actives raise or lower the signal
Outline: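 Cell-surface uPAR ELISA signal, measured 24 h after dosing human umbilical vein endothelial cells, was analyzed with bidirectional fitting relative to DMSO. Parallel SRB staining of total protein tracked overt cytotoxicity.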

[2] = read-out: Vascular endothelial growth factor receptor 2 (Homo sapiens) (UniProt P35968); test: BSK_4H_VEGFRII: BioMAP Diversity Plus: 4H Assay for Vascular endothelial growth factor receptor 2 (VEGFR2) Biomarker Activity (AID 2283031); settings: primary human endothelial cells (HUVEC); actives raise or lower the signal;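 as to AC50: cell-surface VEGFR2 protein level quantified by ELISA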
Outline: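 ELISA read-out of VEGFRII in primary human umbilical vein endothelium, taken 24 h after chemical treatment. Responses are expressed relative to DMSO, with bidirectional fitting.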

[3] = read-out: Human Leukocyte Antigen - DR isotype (HLADR), HLA-DRA (gene 3122); test: BSK_BE3C_HLADR: BioMAP Diversity Plus: BE3C Assay for Human Leukocyte Antigen - DR isotype (HLADR) Biomarker Activity (AID 2283032); settings: primary human bronchial epithelial cells; actives raise or lower the signal
Outline: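 Signal came from an ELISA for HLA-DR in human bronchial epithelial primary cells harvested 24 h after treatment; gain- and loss-of-signal fitting used DMSO controls as reference.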

[4] = read-out: Vascular cell adhesion molecule 1 (VCAM1), VCAM1 (gene 7412); test: BSK_4H_VCAM1: BioMAP Diversity Plus: 4H Assay for Vascular cell adhesion molecule 1 (VCAM1) Biomarker Activity (AID 2283033); settings: primary human endothelial cells (HUVEC); actives raise or lower the signal
Outline: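 Endpoint derived from bidirectional fitting against DMSO controls of VCAM-1 ELISA signal in umbilical vein endothelial cells sampled at 24 h following treatment.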

[5] = read-out: Interferon-gamma inducible Protein 10 (IP10), CXCL10 (gene 3627); test: BSK_BE3C_IP10: BioMAP Diversity Plus: BE3C Assay for Interferon-gamma inducible Protein 10 (IP10) Biomarker Activity (AID 2283034); settings: primary human bronchial epithelial cells; actives raise or lower the signal
Outline: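 Using primary human bronchial epithelial cultures, the assay captures IP-10 by ELISA one day (24 h) after exposure. Parallel SRB staining of total protein flags overt cytotoxicity. Fits run bidirectionally relative to DMSO.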

[6] = read-out: Monokine induced gamma interferon (MIG), CXCL9 (gene 4283); test: BSK_BE3C_MIG: BioMAP Diversity Plus: BE3C Assay for Monokine induced gamma interferon (MIG) Biomarker Activity (AID 2283035); settings: primary human bronchial epithelial cells; actives raise or lower the signal
Outline: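 ELISA read-out of MIG in human lung bronchial epithelial primary cultures, 24 h post-dosing. Bidirectional curve fit vs DMSO baseline.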

[7] = read-out: Transforming growth factor beta 1 (TGFb1), TGFB1 (gene 7040); test: BSK_BE3C_TGFb1: BioMAP Diversity Plus: BE3C Assay for Transforming growth factor beta 1 (TGFb1) Biomarker Activity (AID 2283036); settings: primary human bronchial epithelial cells; actives raise or lower the signal
Outline: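 In this human primary bronchial epithelial system, an ELISA quantified TGF-b1 one day after dosing. Endpoint changes in either direction were fitted relative to DMSO.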

[8] = read-out: Plasminogen activator inhibitor-1 (PAI1), SERPINE1 (gene 5054); test: BSK_BE3C_PAI1: BioMAP Diversity Plus: BE3C Assay for Plasminogen activator inhibitor-1 (PAI1) Biomarker Activity (AID 2283037); settings: primary human bronchial epithelial cells; actives raise or lower the signal
Outline: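 PAI-1 biomarker levels in treated human bronchial epithelial cells are determined by ELISA at 24 h. Both increases and decreases relative to DMSO are fitted.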

[9] = read-out: urokinase plasminogen activator (uPA), PLAU (gene 5328); test: BSK_BE3C_uPA: BioMAP Diversity Plus: BE3C Assay for urokinase plasminogen activator (uPA) Biomarker Activity (AID 2283038); settings: primary human bronchial epithelial cells; actives raise or lower the signal
Outline: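 Bronchial epithelial cells (human, primary); chemical 24 h; uPA by ELISA; bidirectional fit vs DMSO. SRB (0.1%, after 10% TCA fixation, 560 nm) in parallel cultures for cytotoxicity.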

[10] = read-out: Urokinase-type plasminogen activator receptor (uPAR), PLAUR (gene 5329); test: BSK_BE3C_uPAR: BioMAP Diversity Plus: BE3C Assay for Urokinase-type plasminogen activator receptor (uPAR) Biomarker Activity (AID 2283039); settings: primary human bronchial epithelial cells; actives raise or lower the signal
Outline: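 A uPAR ELISA serves as the readout, taken 24 h after treating primary human bronchial epithelial cells. Responses in either direction are fitted against DMSO, which defines baseline activity.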

Measured: AC50

CCCCC1C(=O)N(c2ccccc2)N(c2ccccc2)C1=O
inactive: all assays above

O=C(Oc1ccccc1)c1ccccc1C(=O)Oc1ccccc1
not listed: [1]
inactive: all other assays above

Oc1ccc(/C=C/c2cc(O)cc(O)c2)cc1
active: [1] 1.24 µM | [3] 20 µM | [10] 11.1 µM
not listed: [5]
inactive: all other assays above

Clc1cc(Cl)c(Cl)c(Cl)c1Cl
active: [4] 20 µM
inactive: all other assays above

CC(C)c1cccc(C(C)C)c1N
active: [4] 32 µM
inactive: all other assays above

Oc1ccccc1Cc1ccccc1O
inactive: [1] | [2] | [3] | [4] | [5] | [6] | [8] | [9] | [10]
active: [8] 18 µM

Nc1ccc(C(=O)O)cc1
inactive: all assays above

CCN1CN(CC)CN(CC)C1
inactive: all assays above

Cc1ccc([N+](=O)[O-])cc1N
inactive: all assays above

CC=C(C)C=CC=C(C)C
active: [3] 15.9 µM | [9] 0.0546 µM
inactive: all other assays above

CCNc1nc(NC(C)(C)C)nc(OC)n1
inactive: all assays above

COc1ccc(C(=O)c2ccccc2)c(O)c1
active: [4] 29.1 µM
inactive: all other assays above

CCCCCCC=O
inactive: all assays above

COc1ccc(C(=O)/C(Br)=C\C(=O)O)cc1
inactive: [2] | [6] | [7] | [8] | [9] | [10]
active: [2] 29.8 µM | [3] 26.8 µM and 20 µM | [4] 22.1 µM and 20 µM | [5] 20 µM | [6] 28.8 µM | [7] 8.23 µM | [8] 8.24 µM | [9] 20 µM

c1ccc2c(c1)[nH]c1ccccc12
inactive: [2] | [3] | [4] | [5] | [6] | [7] | [8] | [9] | [10]
active: [5] 20.1 µM

CCOC(=O)C1=NOC(c2ccccc2)(c2ccccc2)C1
inactive: all assays above

O=C1CCCCCCCCCCC1
not listed: [1]
inactive: all other assays above

c1ccc(Nc2cccc3ccccc23)cc1
inactive: [6] | [9] | [10]
active: [1] 35.4 µM and 35.1 µM | [2] 33.2 µM and 32.2 µM | [3] 28 µM and 30.7 µM | [4] 31.4 µM and 28.8 µM | [5] 29.1 µM and 30.6 µM | [8] 12.7 µM and 20.4 µM | [10] 35.2 µM

CCOC(=O)/C=C\C(=O)OCC
inactive: all assays above

c1ccc2sc(SSN3CCOCC3)nc2c1
active: [4] 6.28 µM | [5] 12.3 µM
not listed: [1]
inactive: all other assays above

O=C1CCCCCCCCCCCN1
inactive: all assays above

C=C(C)C(=O)OCCCCCCCCCCCC
not listed: [1]
inactive: all other assays above

CC/C=C\C/C=C\C/C=C\CCCCCCCC(=O)OC
active: [1] 30.9 µM | [3] 13.4 µM | [4] 29 µM | [5] 11.8 µM | [6] 29.6 µM | [7] 9.17 µM | [8] 25.5 µM | [9] 29.8 µM | [10] 28.8 µM
inactive: [2]

CCCCCC1=CCCC1=O
not listed: [1]
inactive: all other assays above

CC1(C)CC(O)CC(C)(C)N1[O]
inactive: all assays above

C=CC(=O)OCC(C)OCC(C)OCC(C)OC(=O)C=C (centres undefined)
active: [3] 13.6 µM | [4] 10.1 µM | [5] 30.6 µM
not listed: [1]
inactive: all other assays above

C=CC(=O)NCOCCCC
inactive: all assays above

C[N+](C)(C)CCCNS(=O)(=O)C(F)(F)C(F)(F)C(F)(F)C(F)(F)C(F)(F)C(F)(F)C(F)(F)C(F)(F)F
inactive: [2] | [3] | [4] | [6] | [8] | [9] | [10]
active: [3] 54.8 µM | [5] 30 µM and 43.7 µM | [9] 1.1 µM

CC1=CC=C(C(C)C)CC1
not listed: [1]
inactive: all other assays above

CCCCCCCCC(CO)CCCCCC (centres undefined)
active: [5] 2.01 µM | [8] 1.36 µM
not listed: [1]
inactive: all other assays above

CC(CCC(=O)O)(c1ccc(O)cc1)c1ccc(O)cc1
not listed: [1] | [7]
inactive: all other assays above

CC(C)[N+](C)(CCOC(=O)C1c2ccccc2Oc2ccccc21)C(C)C
not listed: [1]
inactive: all other assays above

O=C(Cl)c1c(Cl)c(Cl)c(C(=O)Cl)c(Cl)c1Cl
not listed: [1]
inactive: all other assays above

C=CC(=O)OCCCCCCOC(=O)C=C
active: [2] 20 µM | [3] 7.89 µM | [4] 20 µM | [5] 26 µM | [6] 35.7 µM | [10] 11.4 µM
inactive: [7] | [8] | [9]

C1CNCCN1
not listed: [1]
inactive: all other assays above

C=CC(=O)NC(C)(C)C
not listed: [1]
inactive: all other assays above

CC(C)C(=O)OCCc1ccccc1
not listed: [1] | [7]
inactive: all other assays above

Fc1ccc(Br)cc1
not listed: [1]
inactive: all other assays above

CC(c1cc(C(C)(C)C)cc(C(C)(C)C)c1O)c1cc(C(C)(C)C)cc(C(C)(C)C)c1O
not listed: [1]
inactive: all other assays above

Cc1c(O)cccc1O
not listed: [1]
inactive: all other assays above

Oc1c(Cl)cc(Cl)c(Cl)c1Cl
active: [3] 6.25 µM | [4] 20 µM | [5] 20 µM | [8] 7.51 µM | [9] 6.07 µM | [10] 20 µM
inactive: [2] | [6] | [7]

CCc1cccc(C)c1N(C(=O)CS(=O)(=O)O)C(C)COC (centres undefined)
not listed: [1]
inactive: all other assays above

CCCCCCCCCCCC(C)=O
active: [4] 29.6 µM | [5] 20 µM
not listed: [1]
inactive: all other assays above

CC(C)CCCCCOC(=O)CS
not listed: [1]
inactive: all other assays above

CCCC(C)C(=O)OCC (centres undefined)
not listed: [1] | [7]
inactive: all other assays above

C=CCCCCCCCCC=O
not listed: [1]
inactive: all other assays above

CCCCCCOC(=O)CCCCC(=O)OCCCCCC
not listed: [1]
inactive: all other assays above

CCCCCCCCCCCC(=O)N(C)CC(=O)O
active: [2] 9.25 µM and 120 nM | [4] 3.87 µM and 2.41 µM
not listed: [1] | [7]
inactive: all other assays above

CC=C(C)C(C)=O
active: [5] 20 µM
not listed: [1]
inactive: all other assays above

CC/C=C\CCOC(=O)c1ccccc1O
active: [2] 20 µM | [3] 20 µM | [4] 25.1 µM
not listed: [1]
inactive: all other assays above

CCOC(=O)C1=NN(c2ccc(Cl)cc2Cl)C(C)(C(=O)OCC)C1 (centres undefined)
not listed: [1]
inactive: all other assays above

COC(OC)(C(=O)c1ccccc1)c1ccccc1
not listed: [1]
inactive: all other assays above

Nc1cccc(N)n1
not listed: [1]
inactive: all other assays above

C=CC(=O)OCCCCCCCC(C)C
active: [4] 15.7 µM
not listed: [1]
inactive: all other assays above

Nc1nc(N)nc(-c2ccccc2)n1
not listed: [1] | [7]
inactive: all other assays above

CCCCCCCO
not listed: [1] | [3]
inactive: all other assays above

O=C(O)C(F)(F)C(F)(F)C(F)(F)C(F)(F)C(=O)O
not listed: [1] | [7]
inactive: all other assays above

CC(Cl)COP(=O)(OCC(C)Cl)OCC(C)Cl (centres undefined)
not listed: [1]
inactive: all other assays above

CCC1(C)C(=O)N(Cl)C(=O)N1Cl (centres undefined)
not listed: [1]
inactive: all other assays above

— PubChem BioAssay (EPA / NIEHS)
